Measurements from PubChem BioAssay (EPA / NIEHS).
Records with an inconclusive call do not appear. The source made the active and inactive calls. How the source made its calls, unless noted: active means hit-call score of the fitted dose curve at least 0.9, where 1 is the maximum; inactive means score below 0.9.

What was measured:
[1] = IUF_NPC1b_proliferation_BrdU_72hr: Leibniz Research Institute for Environmental Medicine (IUF) 72-hour Neural Progenitor Cell Bromodeoxyuridine (BrdU) Proliferation Assay (NPC1b) (AID 2284207)
Summary of the method: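 Neural progenitor spheres of human fetal origin are treated for three days; BrdU added for the last 16 h is quantified by luminescence ELISA, with DMSO as baseline and EGF/FGF omission as positive control.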

[2] = IUF_NPC1a_proliferation_area_72hr: Leibniz Research Institute for Environmental Medicine (IUF) 72-hour Neural Progenitor Cell Proliferation Area Assay (NPC1a) (AID 2284208)
Summary of the method: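 Measured in 3D suspension: each well held one primary hNPC sphere grown with EGF and FGF at pH 7.2-7.6. Compound stayed on for 72 h, then area was imaged; spheres lacking growth factors defined reduced proliferation.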

[3] = IUF_NPC1_viability_72hr: Viability Assessment at 72 hours in the Leibniz Research Institute for Environmental Medicine (IUF) Neural Progenitor Cell Proliferation Assay (NPC1) (AID 2284209)
Summary of the method: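 Viability was measured by resazurin-to-resorufin fluorescence (alamar blue) after 72 h of continuous exposure without compound renewal. Each well held one hNPC sphere (gestational week 16-19 fetal cortex, 0.25-0.35 mm) cultured in EGF/FGF proliferation medium at 37C and pH 7.2-7.6.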

[4] = CCTE_Mundy_HCI_Cortical_Synap_Neur_Matur_NeuriteSpotCountPerNeuriteLength: CCTE's Synaptogenesis and Neurite Maturation Assay in rat cortical cells for Neurite Spot Count per Neurite Length, Mundy Lab (AID 2284210)
Summary of the method: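 Neurite-associated synapse density (synaptophysin puncta per unit neurite length) is measured by fluorescence high-content imaging in rat cortical cultures treated from DIV 7 and fixed at DIV 12, with DMSO as negative control.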

[5] = CCTE_Mundy_HCI_Cortical_NOG_NeuriteLength: CCTE's Neurite Outgrowth Assay in rat cortical cells for Neurite Length, Mundy Lab (AID 2284213)
Summary of the method: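 First, rat primary cortical cells were plated and, 2 h later, given test chemical as a 1/10 dilution. Finally, βIII-tubulin immunostaining enabled automated imaging of neurite length.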

[6] = CCTE_Mundy_HCI_Cortical_Synap_Neur_Matur_NeuriteSpotCountPerNeuron: CCTE's Synaptogenesis and Neurite Maturation Assay in rat cortical cells for Neurite Spot Count per Neuron Count, Mundy Lab (AID 2284215)
Summary of the method: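 Developing rat cortical neurons, with glia suppressed by AraC, are exposed to chemicals from DIV 7 to DIV 12. Automated fluorescence imaging of MAP2-labelled neurites and synaptophysin puncta yields a count per neuron, normalised against DMSO wells.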

[7] = CCTE_Mundy_HCI_Cortical_Synap_Neur_Matur_SynapseCount: CCTE's Synaptogenesis and Neurite Maturation Assay in rat cortical cells for Synapse Count, Mundy Lab (AID 2284218)
Summary of the method: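 High-content imaging of synaptophysin puncta per MAP2-positive neuron (Hoechst nuclei) in rat cortical cells exposed DIV 7–12 after glial arrest with AraC at DIV 5; decrease relative to DMSO scored.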

[8] = CCTE_Mundy_HCI_hN2_NOG_NeuriteCount: CCTE's Neurite Outgrowth Assay in human hN2 cells for Neurite Count, Mundy Lab (AID 2284219; active means hit-call score of the fitted dose curve at least 0.9, where 1 is the maximum)
Summary of the method: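 In this morphology assay, hNP1-derived neurons received test chemical 2 h post-plating and were fixed two days later in warm paraformaldehyde/sucrose containing Hoechst 33342. Neurites, labelled by rabbit anti-βIII-tubulin (1:800) and Alexa Fluor-488 (1:500), were counted automatically.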

[9] = CCTE_Mundy_HCI_hN2_NOG_NeuriteLength: CCTE's Neurite Outgrowth Assay in human hN2 cells for Neurite Length, Mundy Lab (AID 2284220; active means hit-call score of the fitted dose curve at least 0.9, where 1 is the maximum)
Summary of the method: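 Using βIII-tubulin immunofluorescence and Hoechst nuclear counterstain, this component quantifies neurite length in hNP1-derived neurons.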

[10] = CCTE_Mundy_HCI_hN2_NOG_NeuronCount: CCTE's Neurite Outgrowth Assay in human hN2 cells for Neuron Count, Mundy Lab (AID 2284221; active means hit-call score of the fitted dose curve at least 0.9, where 1 is the maximum)
Summary of the method: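 Read-out is the number of betaIII-tubulin-positive neurons imaged by automated high-content analysis, with DMSO as negative control.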

[11] = CCTE_Mundy_HCI_Cortical_Synap_Neur_Matur_CellBodySpotCount: CCTE's Synaptogenesis and Neurite Maturation Assay in rat cortical cells for Cell Body Spot Count, Mundy Lab (AID 2284223)
Summary of the method: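 Chemicals were applied to AraC-treated rat primary cortical cells at DIV 7 and measured at DIV 12. Fixed cells were labelled for MAP2, synaptophysin and nuclei, and high-content imaging gave cell body synaptophysin spot counts per neuron relative to DMSO.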

[12] = UKN4_HCS_LUHMES_cell_viability: Viability Assessment in the University of Konstanz (UKN) Leist Lab Neurite Outgrowth Assay in human LUHMES cells (UKN4) (AID 2284232)
Summary of the method: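 Viability was read by high-content imaging of calcein-AM/H-33342-stained cells after 24 h toxicant exposure, staining included. Cells: human LUHMES on day 2 of dopaminergic differentiation, dosed shortly after attachment; DMSO baseline, bidirectional curve fitting.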

[13] = UKN2_HCS_IMR90_cell_viability: Viability Assessment in the University of Konstanz (UKN) Leist Lab Neural Crest Cell Migration Assay in human induced IMR90 Pluripotent Stem Cells (UKN2) (AID 2284233);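 further: viability of neural crest cells differentiated from IMR90 iPSC measured by calcein-AM fluorescence imaging; cells exposed to compound for 24 h after a 24 h migration phase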
Summary of the method: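 cMINC format, iPSC-derived neural crest (IMR90); 24 h migration (EGF/FGF, N2-S), then 24 h toxicant. Calcein-AM/H-33342 stain 30 min; fluorescence intensity by HCS; DMSO-normalised, bidirectional fitting.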

[14] = CCTE_Mundy_HCI_Cortical_NOG_NeuronCount: CCTE's Neurite Outgrowth Assay in rat cortical cells for Neuron Count, Mundy Lab (AID 2284236; active means hit-call score of the fitted dose curve at least 0.9, where 1 is the maximum;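 further: neurons counted by imaging betaIII-tubulin and Hoechst stained cortical cells; cells exposed to compound for about 48 hours before fixation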)
Summary of the method: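 Read-out: neuron number by high-content imaging of betaIII-tubulin (Alexa Fluor-488) and Hoechst-labelled rat primary cortical cells.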

[15] = CCTE_Mundy_HCI_hNP1_Casp3_7: CCTE's Caspase-Glo 3/7 Assay in human neuroprogenitor cells for Apoptosis, Mundy Lab (AID 2284240)
Summary of the method: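 Neuroepithelial-lineage stem cells from WA09 embryonic cells were treated with chemicals after 40–44 h of culture. Twenty-four hours later, caspase-3/7 activation was detected luminescently after a 30 min room-temperature reagent step, with DMSO as baseline.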

[16] = IUF_NPC2c_oligodendrocyte_migration_120hr: Leibniz Research Institute for Environmental Medicine (IUF) 120-hour Neural Progenitor Cell Migration Assay for Oligodendrocyte Migration (NPC2c) (AID 2284297);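 further: O4-positive oligodendrocyte migration distance divided by radial glia migration distance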
Summary of the method: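 Using fetal brain neural progenitor spheres differentiating in N2 medium at 37C, compounds were present for 120 h. Oligodendrocyte migration distance, normalized to radial glia migration, was measured from imaged O4 staining.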

[17] = IUF_NPC2a_radial_glia_migration_120hr: Leibniz Research Institute for Environmental Medicine (IUF) 120-hour Neural Progenitor Cell Migration Assay for Radial Glia Migration (NPC2a) (AID 2284298)
Summary of the method: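 Exposure of 0.3 mm primary hNPC spheres runs day 0 to 120 h with a half-volume medium change at day 3. Fixed cells get Hoechst staining; high-content analysis of nuclear positions yields radial glia migration distance per well, compared against DMSO controls.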

[18] = IUF_NPC2a_radial_glia_migration_72hr: Leibniz Research Institute for Environmental Medicine (IUF) 72-hour Neural Progenitor Cell Migration Assay for Radial Glia Migration (NPC2a) (AID 2284299)
Summary of the method: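 Radial glia migration (µm, sphere core edge to migration front, four directions averaged) from brightfield images at 72 h; hNPC spheres differentiating on PDL/laminin in N2 medium, compound exposure at 7 concentrations from plating.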

[19] = IUF_NPC2b_neuronal_migration_120hr: Leibniz Research Institute for Environmental Medicine (IUF) 120-hour Neural Progenitor Cell Migration Assay for Neuron Migration (NPC2b) (AID 2284300)
Summary of the method: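 Fetal human NPC spheres migrate on PDL/laminin during 120 h compound treatment; neuronal migration distance, glia-normalized, scored versus DMSO control.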

[20] = IUF_NPC3_neuronal_differentiation_120hr: Leibniz Research Institute for Environmental Medicine (IUF) 120-hour Neuronal Differentiation Assay (NPC3) (AID 2284301)
Summary of the method: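 Neuronal differentiation of primary human neural progenitors measured by high-content imaging: percent TUBB3+ of Hoechst+ nuclei within migrated area at 120 h, seven-point serial dilution plus solvent control, gain or loss relative to DMSO.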

[21] = IUF_NPC4_neurite_length_120hr: Leibniz Research Institute for Environmental Medicine (IUF) 120-hour Neuronal Morphology Assay for Neurite Length (NPC4) (AID 2284302)
Summary of the method: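 Neurons from differentiating human fetal neural progenitor spheres are scored for average neurite length after five days of compound exposure. Fitting uses DMSO as negative control.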

[22] = IUF_NPC5_oligodendrocyte_differentiation_120hr: Leibniz Research Institute for Environmental Medicine (IUF) 120-hour Oligodendrocyte Differentiation Assay (NPC5) (AID 2284304; active means hit-call score of the fitted dose curve at least 0.9, where 1 is the maximum;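 further: primary human fetal neural progenitor spheres plated to migrate and differentiate; share of O4-positive cells among Hoechst nuclei found by CNN image analysis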)
Summary of the method: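 After plating on poly-D-lysine/laminin, fetal-derived hNPC spheres differentiated for 120 h at 37C in compound-containing N2 medium, refreshed by half on day 3. O4 immunostaining over Hoechst nuclei in the migration zone gave oligodendrocyte percentage relative to DMSO.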

[23] = IUF_NPC4_neurite_area_120hr: Leibniz Research Institute for Environmental Medicine (IUF) 120-hour Neuronal Morphology Assay for Neurite Area (NPC4) (AID 2284305; active means hit-call score of the fitted dose curve at least 0.9, where 1 is the maximum)
Summary of the method: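 Endpoint at 120 h: automated imaging of TUBB3/Hoechst-stained differentiating human neural progenitor spheres, neurite area per neuron from skeletonization. DMSO solvent control, not above 0.1%, set the baseline; medium was half-replaced on day 3.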

[24] = IUF_NPC2-5_cytotoxicity_72hr: Cytotoxicity Assessment at 72 hours in the Leibniz Research Institute for Environmental Medicine (IUF) Neural Progenitor Cell Migration and Differentiation Assay for Cytotoxicity (NPC2-5) (AID 2284306; active means hit-call score of the fitted dose curve at least 0.9, where 1 is the maximum;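 further: LDH release into supernatant measured by resorufin fluorescence marking membrane damage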)
Summary of the method: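 Primary human neural progenitor spheres migrate and differentiate on laminin. Compound is present from the start of differentiation, with DMSO kept at or below 0.1%. At 72 h, supernatant LDH is quantified fluorometrically, with values fitted in the positive direction.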

[25] = IUF_NPC2-5_cytotoxicity_120hr: Cytotoxicity Assessment at 120 hours in the Leibniz Research Institute for Environmental Medicine (IUF) Neural Progenitor Cell Migration and Differentiation Assay (NPC2-5) (AID 2284307; active means hit-call score of the fitted dose curve at least 0.9, where 1 is the maximum)
Summary of the method: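 Membrane-integrity loss is quantified by LDH in supernatant after five days of exposure of migrating, differentiating human fetal NPC spheres; seven serially diluted concentrations are tested with DMSO kept at or below 0.1%.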

[26] = IUF_NPC2-5_cell_number_120hr: Cell Number Assessment at 120 hours in the Leibniz Research Institute for Environmental Medicine (IUF) Neural Progenitor Cell Migration and Differentiation Assay (NPC2-5) (AID 2284308);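 further: count of Hoechst-stained nuclei in migration zone around plated human neural progenitor spheres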
Summary of the method: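 Seven-point serial dilutions plus solvent control were applied to plated 0.3 mm hNPC spheres at differentiation start, with medium half-replaced at day 3. Nuclei positive for Hoechst in the migration zone were enumerated at 120 h.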

[27] = IUF_NPC2-5_viability_120hr: Viability Assessment at 120 hours in the Leibniz Research Institute for Environmental Medicine (IUF) Neural Progenitor Cell Migration and Differentiation Assay (NPC2-5) (AID 2284312)
Summary of the method: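 Human fetal (GW 16-19) neural progenitor spheres of 0.3 mm were plated on poly-D-lysine/laminin in N2 differentiation medium and exposed from day 0 for 120 h, with half-medium refresh at day 3. Viability was read as alamar blue resazurin-to-resorufin fluorescence against DMSO.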

Measured: outcome

CC(C)(C)NCC(O)c1cc(O)cc(O)c1 (configuration not stated)
inactive: [1] | [2] | [3] | [4] | [5] | [6] | [7] | [8] | [9] | [10] | [11] | [12] | [13] | [14] | [15] | [16] | [17] | [18] | [19] | [20] | [21] | [22] | [23] | [24] | [25] | [26] | [27]
